The results in this text go back to PubChem BioAssay.

The structures appear in SMILES notation. The source made the active and inactive calls. Unless noted, the rule behind the calls is not given here.

Experiment [1] can be described thus: anti-His antibody binders, primary screen, artefact control for SMM control protein annotation, biochemical, small-molecule microarray, 635 nm fluorescence (AID 1128).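 Note: score merges feature fluorescence with signal-to-noise for each printed compound spot.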 The settings on record: anti-His Alexa647 antibody binding, higher = more signal.
Experiment [2] deals with Human papillomavirus type 1a E7 protein (residues 1-88). The experiment in a line: HPV1a E7 small-molecule binders, primary screen, biochemical, small-molecule microarray, residues 1-88, 635 nm (AID 1129). As to conditions: small-molecule microarray binding, fluorescence 635 nm; higher = more signal.
Experiment [3] deals with Focal adhesion kinase 1 (Homo sapiens) (UniProt Q05397). The experiment can be described thus: small-molecule microarray binders of FAK, primary screen, biochemical, 635/667 nm fluorescence, BSA, DTT (AID 1130).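 Note: composite of spot emission at 667 nm and signal to noise over triplicate slides.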 As to conditions: PTK2 binding, 635 nm fluorescence, higher = more signal.
Sequence of Focal adhesion kinase 1 (Homo sapiens) (Q05397 whole entry, looked up): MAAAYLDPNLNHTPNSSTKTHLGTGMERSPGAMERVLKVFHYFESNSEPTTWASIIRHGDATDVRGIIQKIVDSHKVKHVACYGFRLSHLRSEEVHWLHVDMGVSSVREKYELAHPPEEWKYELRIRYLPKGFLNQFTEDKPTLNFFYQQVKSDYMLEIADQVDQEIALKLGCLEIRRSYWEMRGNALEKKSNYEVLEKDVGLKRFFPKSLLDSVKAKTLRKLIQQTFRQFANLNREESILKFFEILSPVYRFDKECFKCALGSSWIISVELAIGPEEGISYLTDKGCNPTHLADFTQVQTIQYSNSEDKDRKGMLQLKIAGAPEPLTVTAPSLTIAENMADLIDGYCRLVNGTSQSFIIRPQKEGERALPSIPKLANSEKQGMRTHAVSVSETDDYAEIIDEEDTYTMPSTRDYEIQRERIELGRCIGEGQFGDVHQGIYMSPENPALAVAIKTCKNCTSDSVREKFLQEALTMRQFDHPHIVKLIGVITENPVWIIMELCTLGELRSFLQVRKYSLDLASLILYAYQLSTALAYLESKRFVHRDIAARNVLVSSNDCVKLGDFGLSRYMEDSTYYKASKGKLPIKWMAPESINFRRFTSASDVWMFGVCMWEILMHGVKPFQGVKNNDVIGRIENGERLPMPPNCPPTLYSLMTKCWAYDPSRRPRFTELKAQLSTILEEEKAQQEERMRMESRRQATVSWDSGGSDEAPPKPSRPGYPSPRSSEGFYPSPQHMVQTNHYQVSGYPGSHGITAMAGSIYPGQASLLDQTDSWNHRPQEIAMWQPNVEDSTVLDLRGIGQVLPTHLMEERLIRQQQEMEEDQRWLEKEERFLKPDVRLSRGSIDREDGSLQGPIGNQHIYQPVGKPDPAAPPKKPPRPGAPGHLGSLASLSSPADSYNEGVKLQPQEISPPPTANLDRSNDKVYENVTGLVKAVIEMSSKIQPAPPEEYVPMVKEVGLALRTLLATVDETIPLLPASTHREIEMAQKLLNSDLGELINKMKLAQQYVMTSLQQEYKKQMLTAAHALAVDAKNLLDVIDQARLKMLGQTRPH
The subject of experiment [4] is Fibrinogen (Alexa647-labelled). The experiment can be described thus: fibrinogen binders on compound microarrays, profiling panel, artefact control for SMM control-protein annotation, biochemical, small-molecule microarray, 635/667 nm fluorescence (AID 1131).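 Note: z-score merges 667 nm fluorescence with per-spot signal-to-noise over triplicate slides.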 The settings on record: fibrinogen-A647 binding fluorescence, higher = more signal.
In experiment [5] the target is Follistatin (Homo sapiens) (UniProt P19883). The experiment can be described thus: follistatin binders on small-molecule microarrays, primary screen, biochemical, small-molecule microarray, 635/667 nm fluorescence (AID 1132). The settings on record: FST binding, 635 nm fluorescence, higher = more signal.
Sequence of Follistatin (Homo sapiens) (P19883 whole entry, looked up): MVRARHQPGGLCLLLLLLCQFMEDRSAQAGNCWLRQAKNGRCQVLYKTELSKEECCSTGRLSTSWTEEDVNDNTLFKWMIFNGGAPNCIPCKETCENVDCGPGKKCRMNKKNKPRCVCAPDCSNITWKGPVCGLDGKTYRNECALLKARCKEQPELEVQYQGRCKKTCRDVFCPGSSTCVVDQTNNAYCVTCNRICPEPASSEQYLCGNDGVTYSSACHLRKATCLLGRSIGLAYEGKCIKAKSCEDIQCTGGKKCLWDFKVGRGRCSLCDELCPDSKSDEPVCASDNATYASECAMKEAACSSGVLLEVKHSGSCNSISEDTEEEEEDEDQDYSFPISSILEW
In experiment [6] the target is Fibroblast growth factor 2 (Homo sapiens) (UniProt P09038). The experiment in a line: FGF2 binders on small-molecule microarrays, primary screen, biochemical, small-molecule microarray, 635/667 nm fluorescence (AID 1133). The settings on record: small-molecule microarray binding, FGF2, fluorescence 635/667; higher = more signal.
Sequence of Fibroblast growth factor 2 (Homo sapiens) (P09038 whole entry, looked up): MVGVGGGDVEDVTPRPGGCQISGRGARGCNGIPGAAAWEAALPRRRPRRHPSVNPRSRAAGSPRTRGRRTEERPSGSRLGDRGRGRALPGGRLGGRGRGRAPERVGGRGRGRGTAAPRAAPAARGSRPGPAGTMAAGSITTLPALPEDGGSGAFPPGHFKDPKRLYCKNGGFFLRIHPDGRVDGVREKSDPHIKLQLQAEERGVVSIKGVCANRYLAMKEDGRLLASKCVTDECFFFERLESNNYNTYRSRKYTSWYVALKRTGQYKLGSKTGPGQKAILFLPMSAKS
A short description of experiment [7]: mitochondrial membrane potential change in A549 cells, profiling panel, cell-based, JC-1 fluorescence, basal, 24 h, 100 nL (AID 1138).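 Note: A549 lung adenocarcinoma cells under basal conditions with no added stimulus; test concentration not given here.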 The settings on record: higher = more signal.
A further experiment relates to Lefty1. The experiment in a line: Lefty1 binders on small-molecule microarrays, primary screen, biochemical, small-molecule microarray, 635/667 nm fluorescence (AID 1139). The settings on record: small-molecule microarray binding, fluorescence 635/667; higher = more signal.
Experiment [8] has as its system wheat germ agglutinin (Triticum aestivum), Alexa647-labelled. The experiment can be described thus: wheat germ agglutinin binders on compound microarrays, profiling panel, artefact control for SMM control-protein annotation, biochemical, small-molecule microarray, 635/667 nm fluorescence (AID 1140).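 Note: score merges 667 nm feature emission with signal to noise over triplicate slides.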 The settings on record: WGA-A647 binding, 635 nm fluorescence, higher = more signal.

For experiment [9], the target named is Luciferin 4-monooxygenase (Photinus pyralis) (UniProt P08659). The experiment in a line: firefly luciferase enzyme inhibitors, primary screen, biochemical, luminescence, purified enzyme, 2006 set (AID 1141).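 Note: cell-free assay with purified firefly luciferase at 100 ng per well in PBS; test concentration not given here.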 The settings on record: SteadyGlo luminescence, 30 min, higher = more signal, called active from +8 up or from −8 down.
Sequence of Luciferin 4-monooxygenase (Photinus pyralis) (P08659 whole entry, looked up): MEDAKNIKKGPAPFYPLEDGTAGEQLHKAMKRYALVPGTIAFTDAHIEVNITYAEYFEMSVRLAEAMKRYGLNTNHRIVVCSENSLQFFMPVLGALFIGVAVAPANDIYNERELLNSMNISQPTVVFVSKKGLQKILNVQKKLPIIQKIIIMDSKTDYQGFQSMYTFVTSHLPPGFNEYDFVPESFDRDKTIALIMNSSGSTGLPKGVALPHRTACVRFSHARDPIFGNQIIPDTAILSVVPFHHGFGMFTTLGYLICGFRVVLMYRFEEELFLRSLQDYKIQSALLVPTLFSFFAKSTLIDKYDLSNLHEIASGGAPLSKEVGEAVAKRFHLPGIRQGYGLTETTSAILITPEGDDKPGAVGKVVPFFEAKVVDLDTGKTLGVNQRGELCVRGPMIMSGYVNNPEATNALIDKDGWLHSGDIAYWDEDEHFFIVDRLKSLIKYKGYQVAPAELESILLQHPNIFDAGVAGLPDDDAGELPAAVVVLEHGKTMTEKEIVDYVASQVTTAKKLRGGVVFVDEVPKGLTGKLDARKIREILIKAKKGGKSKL
The test system of experiment [10] is Wnt5a (protein binding on small-molecule microarray). The experiment can be described thus: Wnt5a binders on small-molecule microarray, primary screen, biophysical, 635/667 nm fluorescence (AID 1142).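 Note: fluorescence read at 667 nm with signal to noise per printed feature.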 The settings on record: 635 nm fluorescence, higher = more signal.
Experiment [11] is described as follows: cell viability in Huh7 cells, primary screen, cytotoxicity control for HCV replication inhibitor project, CellTiter-Glo luminescence, basal, 48 h (AID 1143).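 Note: Huh7 hepatoma cells carrying a hepatitis C replication reporter with no stimulus; test concentration not given here.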 As to conditions: Huh7 HCV replicon, higher = more signal, called active from +8 up or from −8 down.
The nature of experiment [12]: P. aeruginosa biofilm formation inhibitors, primary screen, PAO1 strain, BacTiter-Glo luminescence, LB-PBS (AID 1144). The settings on record: 12 h, higher = more signal.
Experiment [13] is described as follows: CREB reporter modulators without forskolin, primary screen, cell-based, PC12, CRE-LacZ reporter, unstimulated (AID 1145). The settings on record: no forskolin, luminescence, 4.5 h, higher = more signal, called active from +8 up or from −8 down.
Experiment [14] in a line: CREB reporter modulators under forskolin, primary screen, cell-based, PC12, CRE-LacZ reporter, forskolin-stimulated (AID 1146).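 Note: PC12 cells with 6xCRE LacZ reporter stimulated by forskolin 10 µM; beta-galactosidase reporter signal reflecting CREB driven transcription.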 As to conditions: luminescence, 4.5 h, higher = more signal, called active from +8 up or from −8 down.
For experiment [15], the target named is Streptavidin (Streptomyces avidinii) (UniProt P22629). The experiment in a line: streptavidin binders on small-molecule microarray, primary screen, artefact control for SMM compound annotation, biophysical, 635/667 nm fluorescence (AID 1147).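 Note: signal reflects streptavidin binding to arrayed compounds as a control protein.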 As to conditions: streptavidin binding, higher = more signal.
Sequence of Streptavidin (Streptomyces avidinii) (P22629 whole entry, looked up): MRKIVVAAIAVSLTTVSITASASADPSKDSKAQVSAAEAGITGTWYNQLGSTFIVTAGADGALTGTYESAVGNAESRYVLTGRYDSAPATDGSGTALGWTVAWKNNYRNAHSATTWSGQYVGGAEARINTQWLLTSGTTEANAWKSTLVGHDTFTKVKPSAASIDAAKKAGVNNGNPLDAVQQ
Experiment [16] is described as follows: small-molecule binders of probe aInhba, primary screen, biochemical, small-molecule microarray, 635/667 nm fluorescence (AID 1148).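 Note: score merges 667nm spot fluorescence with signal-to-noise for antibody binding to printed compounds.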 As to conditions: higher = more signal.
Experiment [17] deals with Torsin-1A (Homo sapiens) (UniProt O14656). The experiment can be described thus: torsin A binders from cell lysate, primary screen, small-molecule microarray, wild-type, 635/667 nm (AID 1149). The settings on record: COS7 hTOR1A-WT lysate, 635 nm fluorescence, higher = more signal.
Sequence of Torsin-1A (Homo sapiens) (O14656 whole entry, looked up): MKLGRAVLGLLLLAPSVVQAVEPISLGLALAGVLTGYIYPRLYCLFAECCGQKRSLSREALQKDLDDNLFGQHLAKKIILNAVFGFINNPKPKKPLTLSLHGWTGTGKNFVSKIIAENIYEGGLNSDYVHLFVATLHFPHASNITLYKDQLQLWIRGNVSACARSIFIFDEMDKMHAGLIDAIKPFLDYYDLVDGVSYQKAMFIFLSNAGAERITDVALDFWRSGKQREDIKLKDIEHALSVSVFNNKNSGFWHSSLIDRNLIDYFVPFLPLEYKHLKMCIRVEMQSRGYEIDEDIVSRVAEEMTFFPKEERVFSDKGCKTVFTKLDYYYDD
The target is the same in experiment [18]. The experiment in a line: small-molecule binders of mutant TOR1A in lysate, primary screen, cell lysate, small-molecule microarray, COS7 lysate, 635/667 nm fluorescence (AID 1150).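 Note: score pools 667 nm emission and signal to noise measuring lysate protein binding.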 As to conditions: COS7 hTOR1A mutant lysate, 635 nm fluorescence, higher = more signal.
The subject of experiment [19] is Sonic hedgehog protein (Shh). The experiment can be described thus: small-molecule binders of Shh protein, primary screen, biochemical, small-molecule microarray, 635/667 nm fluorescence (AID 1151).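 Note: Shh protein binding to compounds spotted on small-molecule microarray slides; score combines spot fluorescence intensity with signal-to-noise across triplicate slides.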 The settings on record: small-molecule microarray binding, 635 nm fluorescence; higher = more signal.

`CO[C@H]1O[C@H](CO)[C@@H](OC(=O)Nc2ccc(C(F)(F)F)cc2)[C@H](OC(=O)Nc2ccccc2)[C@@H]1OC(=O)Nc1ccccc1`: the composite z-score is 0.817 in [1]; 1.18 in experiment [2]; 0.132 in experiment [3]; 0.944 in [4]; 1.21 in [5]; 0.21 in [6]. The composite z-score in the experiment on Lefty1 is 0.41; in experiment [8], 0.58; in experiment [10], 0.534; in experiment [15], 1.08; in [16], -0.0538; in the experiment with Torsin-1A (Homo sapiens) [17] it was 0.146. Besides, the figures for the composite z-score (with Torsin-1A (Homo sapiens) [18]; in [19]) were -0.0359 and 0.934, respectively. The z-score is -0.191 in experiment [7]; -0.72 (inactive) in [9]; -3.7 (inactive) in [11]; 0.724 (inactive) in [12]; 0.904 (inactive) in [13]; -1.01 (inactive) in experiment [14].
For `COCCOC(=O)N1C(=O)[C@@]2(c3cc(C#CCCO)ccc31)[C@H](c1ccc(O)cc1)N1[C@H](c3ccccc3)[C@H](c3ccccc3)OC(=O)[C@H]1[C@@H]2C(=O)N1CCCCCCC1`, the composite z-score in experiment [1] is 2.4; in experiment [2], 1; in [3], 0.855; in experiment [4], 0.771; in experiment [5], 1.43; in experiment [6] it was 1.6. For the same compound, the composite z-score came to 1.21 in the experiment with Lefty1; 1.06 in [8]; 0.799 in [10]; 0.825 in experiment [15]; 0.62 in [16]; 0.705 in the experiment with Torsin-1A (Homo sapiens) [17]. For the same compound, the composite z-score was found to be 0.667 in the experiment with Torsin-1A (Homo sapiens) [18] and 1.65 in [19]. For the same compound, the z-score in experiment [7] was -0.183; in [9], -0.179 (inactive); in experiment [11] it was -0.883 (inactive); in [12] it was -0.569 (inactive); in experiment [13] it was 0.568 (inactive); in experiment [14], -0.268 (inactive).
As for `COc1ccc(C(=O)Nc2cccc(CN3C(=O)[C@@]4(O[C@@H](CCn5cc([C@H](O)c6ccccc6)nn5)[C@H]([Si](C)(C)c5ccc(OC)cc5)[C@H]4C)c4ccccc43)c2)cc1`, the composite z-score in [1] is 0.669; in experiment [2], 0.138; in experiment [3], 0.638; in experiment [4] it was 0.528; in experiment [5], 1.19; in experiment [6], 0.612. Moreover, the composite z-score was 1.01 with Lefty1; 0.443 in experiment [8]; 0.417 in experiment [10]; 0.0185 in experiment [15]; 0.0714 in experiment [16]; -0.12 with Torsin-1A (Homo sapiens) [17]. The composite z-score was determined as 0.377 in the experiment with Torsin-1A (Homo sapiens) [18] and 1.89 in [19]. For the same compound, the z-score in [7] was -0.175; in experiment [9], 0.39 (inactive); in experiment [11], -6.59 (inactive); in [12], -0.301 (inactive); in [13], 0.833 (inactive); in [14], 0.834 (inactive).
In the case of `O=C1C2C=CC(C(O)c3ccc(Br)cc3)N(n3cnnc3)C2C(=O)N1Cc1ccccc1` (stereo not given), the composite z-score in [1] turned out to be 0.648; in experiment [2], 1.16; in experiment [3], 0.407; in experiment [4], 0.974; in [5], 0.722; in experiment [6] it was 0.298. The composite z-score with Lefty1 was 0.425; in experiment [8], 1.15; in experiment [10], 0.175; in experiment [15] it was 1.27; in [16], -0.0375; with Torsin-1A (Homo sapiens) [17] it was 0.489. For the same compound, the figures for the composite z-score (with Torsin-1A (Homo sapiens) [18]; in experiment [19]) were 1.05 and 0.232, respectively. Moreover, the z-score in experiment [7] was -0.901; in experiment [9] it was 1.66 (inactive); in experiment [11], 0.245 (inactive); in experiment [12], 0.913 (inactive); in experiment [13] it was 0.127 (inactive); in experiment [14], 1.03 (inactive).
`O=[N+]([O-])c1ccc(C[n+]2ccc(CCCO)cc2)o1`: the composite z-score in experiment [1] was -0.0383; in experiment [2], 1.07; in experiment [3], 1.08; in experiment [4] it was 0.752; in experiment [5], 1.4; in experiment [6] it was 1.77. Further, the composite z-score in the experiment with Lefty1 came out at 0.73; in [8] it was 0.226; in [10], 0.98; in experiment [15], 1.15; in experiment [16], 0.189; with Torsin-1A (Homo sapiens) [17], 0.153. The results for the composite z-score (with Torsin-1A (Homo sapiens) [18]; in experiment [19]) were 0.263 and 1.06, respectively. The z-score in [7] was -0.506; in experiment [9] it was -0.868 (inactive); in [11], -1.22 (inactive); in [12] it was 0.0757 (inactive); in experiment [13], 0.0026 (inactive); in experiment [14], 0.619 (inactive).
